# Only some compounds are listed: those with a hit (about 21% of all), similar ones and a draw of the others.
# Shiga toxin inh – Shiga toxin inhibition | Vero cells, Shiga toxin protein synthesis inhibition reporter | inhibition, % at 38.7 µM | 290,000 compounds, 9.2% hits; in the data active = inhibition mostly above about 28%, no sharp cut-off; inactive = mostly below about 43%
# Pf growth 96h – inhibits malaria parasite growth, 96 h; P. falciparum luciferase reporter growth, 96 h; Potency, µM (series often up to 28.7 µM), actives largely listed as inhibitors; 320,000 compounds, 6.9% hits
#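 Delayed-death screen, second-generation endpoint: infected erythrocytes, 2% hematocrit, 0.05% parasitemia final; 96 hours at 37 C, 5% CO2; luciferase detection reagent; luminescence decrease equals reduced growth.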
# Giardia FBPA inh – blocks Giardia fructose-bisphosphate aldolase activity | A8B2U2 | purified Giardia FBPA | Potency, µM (series often up to 59.6 µM), actives largely listed as inhibitors | 290,000 compounds, 0.71% hits; note: nearly all actives have a fitted effect of over 55% in size
# Target sequence (A8B2U2 whole entry, looked up): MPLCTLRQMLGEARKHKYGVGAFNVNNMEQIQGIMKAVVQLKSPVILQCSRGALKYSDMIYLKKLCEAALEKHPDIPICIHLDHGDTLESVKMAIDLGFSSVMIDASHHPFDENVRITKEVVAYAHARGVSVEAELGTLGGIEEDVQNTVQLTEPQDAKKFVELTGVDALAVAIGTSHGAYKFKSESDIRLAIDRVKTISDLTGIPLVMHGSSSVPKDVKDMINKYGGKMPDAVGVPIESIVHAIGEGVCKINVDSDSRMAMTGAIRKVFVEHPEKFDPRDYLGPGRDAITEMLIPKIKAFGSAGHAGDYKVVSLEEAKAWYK
#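 Giardia FBPA (40 nM reagent) was preincubated 10 min at RT with compound (up to 57.5 uM final), then substrate plus GAPDH/TPI/NAD/arsenate coupling system with diaphorase/resazurin was added; resorufin fluorescence (525/598 nm) was read after 20 min.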
# NS1 function inh – influenza NS1 inhibition | Potency, µM (titrated, usually from 46.1 µM) | 270,000 compounds, 0.4% hits; calls by dose curve; note: actives are rising curves; nearly all actives have a fitted effect of over 50% in size
#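 Read-out: OD600 growth recovery of NS1-expressing budding yeast. Cells grown overnight at 30C in -URA glucose medium, washed, resuspended and diluted 1:100 in 2% galactose assay medium, pH 6.0. Same strain lacking NS1 served as positive control.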
# Cycloheximide cs – affects cycloheximide protein synthesis inhibition readout, counter-screen. max response, %. 300,000 compounds, 12% hits. cell reporter, cycloheximide protein synthesis inhibition counterscreen; in the data active = max response mostly above about 13%, no sharp cut-off; inactive = mostly below about 14%; note: read at 38.3 µM for the half of the compounds with a filed dose
# Pf growth 48h – P. falciparum growth inhibition at 48 hours (one generation). P. falciparum luciferase growth in erythrocytes, 48 h. Potency, µM (top dose mostly 28.7 µM), actives largely listed as inhibitors. 310,000 compounds, 5.9% hits. AID 504832
#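 Firefly luciferase activity from engineered P. falciparum reports growth; inhibitors lower the luminescent signal. Cultures contained 2% hematocrit erythrocytes at 0.1% final parasitemia.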
# Numbers stand for hits; – = inactive; ? = inconclusive; · = not tested or not shown; + = active, no number; [ ] = dose if it differs, or a comment. Unless noted, calls come from the whole dose curve; as a rule, active = well fitted curve in the direction sought with a large enough effect; inconclusive = small, poorly fitted or top-dose-only effect, or another doubt; inactive = no such curve, though single readings can be large; an effect the other way counts as inactive or inconclusive.
SMILES,Shiga toxin inh,Pf growth 96h,Giardia FBPA inh,NS1 function inh,Cycloheximide cs,Pf growth 48h
O=C(NNc1nc2ccc(Cl)cc2s1)c1cc(-c2cccs2)nc2ccccc12,–,7.4µM,–,–,–,?
CC(=O)C1=C(O)C(=O)N(c2cc(C(C)(C)C)on2)C1c1ccc(C(C)C)cc1 (centres undefined),–,13.1µM,–,?,–,–
COc1ccc(C(=O)Nc2ccc(S(=O)(=O)Nc3nccc(C)n3)cc2)cc1[N+](=O)[O-],·,–,–,–,–,–
CC(C)Oc1cc(C(=O)NC2CCCCC2)c2ccccc2n1,–,–,·,–,–,?
CCOc1cc(/C=C2\C(=N)N3N=C(CC)SC3=NC2=O)ccc1OCCOc1ccc(NC(C)=O)cc1,–,2.6µM,–,–,–,?
CC1CCCC(C)N1C(=O)COc1ccc(-c2nnco2)cc1 (centres undefined),–,–,–,–,–,–
Cc1ccc(C(=O)N2CCCCC2)cc1NC1=C(Cl)C(=O)N(Cc2ccccc2)C1=O,·,5.2µM,·,·,·,4.7µM
c1ccc(Sc2cccc3ccccc23)c(CNC2=NCCN2)c1,–,0.93µM,–,–,–,1.2µM
N/C(=N\OC(=O)CCC1CCCC1)c1cccnc1,–,?,–,–,15,–
CCOc1ccc(Br)cc1S(=O)(=O)Nc1ccc(N2CCOCC2)cc1,–,?,–,–,–,·
O=C(O)COc1ccc2nsnc2c1Cl,–,?,–,–,–,–
CCC(CC)=NNC(=O)c1ccccc1OCc1ccc(F)cc1,–,?,–,–,–,–
C=Cc1cc2c(s1)c1cnn(Cc3ccccc3F)c(=O)c1n2C,–,·,·,·,–,·
CCOc1ccc(/C=C2\SC(=O)N(CCNC(=O)C3COc4ccccc4O3)C2=O)cc1OC (centres undefined),–,–,–,–,19,?
COc1cc(/C=C/c2ccc(O)cc2)cc(OC)c1,83.6,·,–,·,55.8,·
C/C(=C\c1ccc(Br)cc1)C(=O)c1c(C)cc(C)[nH]c1=O,–,10.4µM,–,–,–,–
CCN(CC)c1ccc(NC(=O)C(C)C)cc1,–,–,–,–,–,–
COc1cccc(C2c3[nH]c4ccccc4c3C[C@H]3C(=O)N(c4ccccc4C(=O)N4CCC(C(=O)O)CC4)C(=O)N23)c1 (some centres undefined),–,?,–,–,–,?
COc1ccc(NC(=O)c2cncn2-c2ccccc2)cc1,–,–,–,–,–,–
Cc1ccc2c(C)c(C(=O)NCCN3CCCC(O)C3)oc2c1C (centres undefined),–,–,·,–,–,–
O=C(c1ccc(F)c(F)c1)N1CCCc2ccccc21,–,–,–,–,–,–
O=[N+]([O-])c1ccccc1/C=C/C=N/n1c(-c2ccccc2F)n[nH]c1=S,–,–,–,–,–,–
CC(=O)CSc1ccc(-c2nc3cc(C)c(C)cc3[nH]2)cn1,–,–,–,–,–,–
Cc1ccc(NC(=O)COC(=O)Cc2c[nH]c3ccccc23)cc1F,·,–,·,·,·,–
S=C1NCN(Cc2ccco2)CN1CCc1ccccc1,–,8.28µM,–,–,–,?
SMILES,Shiga toxin inh,Pf growth 96h,Giardia FBPA inh,NS1 function inh,Cycloheximide cs,Pf growth 48h
CCN(CC(=O)Nc1ccccc1C(F)(F)F)C(=O)c1ccc(N2C(=O)CCC2=O)cc1,–,–,·,–,–,–
COc1cc2oc(=O)cc(-c3cccc(-c4ccc(C(C)=O)cc4)c3)c2c(OC)c1OC,+,·,–,·,39,·
COc1ccc(CCNS(=O)(=O)c2ccc(Br)cc2)cc1OC,·,?,–,–,–,–
CCCC(=O)NC(c1ccc(OC)cc1)c1c(O)ccc2ccccc12 (centres undefined),–,–,–,–,–,12µM
O=c1c2c3c(sc2nc2n1CCCCC2)CCCCC3,73,–,–,–,28,–
COc1ccc(C(=O)NN)cc1,–,–,–,–,24,–
O=c1[nH]oc2cc(Cl)ccc12,–,–,–,–,–,–
CC(C)N(Cc1ccccc1)C(C)C (tested in a mixture with another compound),–,·,–,·,–,·
COC(=O)c1cc2ccccc2c(-c2c(O)ccc3ccccc23)c1O,–,?,–,–,–,9.3µM
Cc1cc(C(=O)N(Cc2nnc(-c3ccc(Cl)cc3)o2)C(C)C)c2ccccc2n1,·,10.4µM,·,·,·,11.7µM
O=C(Cc1ccc(Br)cc1)Nc1cccc(Cl)c1,–,–,–,·,20.6,–[5.75 µM]
Cc1nnc(SCC(=O)NC(C)(C)C)n1NCc1cccc(Br)c1,–,–,–,–,–,–
Cc1ccc(NC(=O)Cn2cccc2)c(Br)c1,44.5,·,–,–,–,–
CCOC(=O)c1cc2c(=O)n3ccccc3nc2n(C(C)C)c1=NC(=O)c1c(-c2c(F)cccc2Cl)noc1C,–,?,–,?,–,3.7µM
O=C(Nc1cc(Br)ccc1O)c1cnn2c(C(F)F)cc(C3CC3)nc12,–,–,–,–,–,4.15µM
Cc1[nH]c2ccccc2c1C(=O)C(=O)NCCc1c[nH]c2ccccc12,–,?,·,–,–,–
COc1cc2oc(=O)cc(-c3ccc(-c4ccc(OC(F)(F)F)cc4)cc3)c2c(OC)c1OC,70,·,–,·,–,·
CCOC(=O)c1cc(-c2ccccc2)nc2nc(N(CC)CC)sc12,–,12µM,–,–,–,9.3µM
COc1ccc(C2=NS(=O)(=O)N(C)C(C(=O)Nc3ccc4c(c3)OCO4)=C2)cc1,–,–,–,–,–,–
O=C(c1ccc(Cl)c(S(=O)(=O)NCc2ccccc2)c1)N1CCN(c2ccccn2)CC1,–,4.7µM,–,–,–,?
Cc1c(C(=O)Oc2ccc(-c3cnc4ccccc4n3)cc2)cccc1[N+](=O)[O-],94.9,–,–,–,37.3,–
CC1CCN(C(=O)CN2C(=O)C(=O)N(C(C)C)C2=O)c2ccccc2S1 (centres undefined),·,–,·,·,·,–
COc1ccc(CNC(=O)COC(=O)c2[nH]c(C)c(C(C)=O)c2C)cc1OC,·,–,·,·,·,–
Nc1nccc(-c2ccc(-n3cccc3)cc2)n1,53,–,–,·,23,–
C=C1C(=O)O[C@@H]2[C@@H]1CC/C(C)=C\CC[C@@]1(C)O[C@H]21,·,9.5µM,–,·,·,?
COc1cc2cccc(OC)c(=O)c2c(O)c1OC,–,–,–,–,34,–
CC(=O)Nc1ccc(SCC(=O)c2cc(C)n(C)c2C)cc1,–,–,–,–,–,·
O=C(NCCSc1ccc(Br)cc1)c1ccccc1,–,?,–,·,–,?
